{"source": "PubChem BioAssay AID430", "about": "(Sanford-Burnham Center for Chemical Genomics, 2006)", "note": "Out of some 63,000 compounds screened, about 1,100 (1.7%) were called active. Cut-off read from the data, not from the text of the source: active = cytotoxicity above about 50%; inactive = the rest. The sample as a whole holds a higher share of actives than the screen did. Results with a measured potency or affinity are listed apart.", "data": [{"assay": "HPDE-C7 pancreatic duct cell viability loss – fluorescence, HTS (AID 430);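 note: cells exposed to compound for 48 hours before viability readout; 0% = vehicle and 100% = reference cytotoxic drug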", "settings": "HPDE-C7 pancreatic duct cells viability, at 10 µM, hits give high values", "values": [{"smiles": "CC(=O)Nc1ccc(NC(=O)Oc2ccccc2)cc1", "cytotoxicity": "-2% (inactive)"}, {"smiles": "CN1CCN(Cc2c(O)ccc3c(=O)c(Oc4ccccc4Cl)c(C(F)(F)F)oc23)CC1", "cytotoxicity": "-17% (inactive)"}, {"smiles": "O=C(CSc1nnc(C2COc3ccccc3O2)o1)N1CCCc2ccccc21", "note": "(stereo not drawn)", "cytotoxicity": "-5.7% (inactive)"}, {"smiles": "Cc1ccc2[nH]c3c(N4CCOCC4)ncnc3c2c1", "cytotoxicity": "5.1% (inactive)"}, {"smiles": "COc1ccc(-c2cn3c(n2)CCC3)cc1", "cytotoxicity": "14.1% (inactive)"}, {"smiles": "CC1(C)Cc2c(C#N)c(N3CCN(C(=O)c4ccco4)CC3)nc(-c3ccco3)c2CS1", "cytotoxicity": "51.7% (active)"}, {"smiles": "COc1ccc(-c2cc(-c3ccccc3O)[nH]n2)cc1OC", "cytotoxicity": "51.6% (active)"}, {"smiles": "Nc1c(C(=O)NCCN2CCOCC2)c2nc3ccccc3nc2n1-c1ccc2c(c1)OCO2", "cytotoxicity": "1% (inactive)"}, {"smiles": "COc1cccc2cc(C(=O)N3CCC(C)CC3)c(=O)oc12", "cytotoxicity": "36.9% (inactive)"}, {"smiles": "O=C(Nc1nnc(-c2cccs2)o1)c1cccc(Oc2ccccc2)c1", "cytotoxicity": "50.4% (active)"}, {"smiles": "Cc1ccccc1-n1c(N)cc(=O)[nH]c1=S", "cytotoxicity": "-2.2% (inactive)"}, {"smiles": "COCCOC(=O)c1c(C)oc2ccc(NS(=O)(=O)c3ccccc3)cc12", "cytotoxicity": "12.7% (inactive)"}, {"smiles": "OCCN(Cc1ccccc1)Cc1cccc(F)c1", "cytotoxicity": "-3.2% (inactive)"}, {"smiles": "O=C1c2ccccc2C(=O)N1Cc1ccco1", "cytotoxicity": "-1.5% (inactive)"}, {"smiles": "CCN(CC)S(=O)(=O)c1cccc(C(=O)Nc2nncs2)c1", "cytotoxicity": "-14.1% (inactive)"}, {"smiles": "O=C1c2ccccc2-c2nccnc21", "cytotoxicity": "-15.6% (inactive)"}, {"smiles": "COc1cccc(N2CCN(CC(=O)Nc3nnc(-c4ccccc4)s3)CC2)c1", "cytotoxicity": "21.2% (inactive)"}, {"smiles": "COc1ccc(-c2cc(C(F)(F)F)n3ncc(C(=O)O)c3n2)cc1OC", "cytotoxicity": "2% (inactive)"}, {"smiles": "COc1ccc(CNC(=O)C2CCCN(S(=O)(=O)c3cnc[nH]3)C2)cc1", "note": "(stereo not drawn)", "cytotoxicity": "-4.6% (inactive)"}, {"smiles": "CCCN(C(=O)CSc1nnc(-c2ccoc2C)n1N)C1CCS(=O)(=O)C1", "note": "(stereo not drawn)", "cytotoxicity": "6.4% (inactive)"}, {"smiles": "CCOC(=O)c1ccc(N2CC(O)=C(c3nc4ccccc4c(=O)[nH]3)C2=N)cc1", "cytotoxicity": "38.3% (inactive)"}, {"smiles": "Nc1nc(NC(=O)c2cccnc2)nn1-c1ccccc1", "cytotoxicity": "3.1% (inactive)"}, {"smiles": "O=C(Nc1ccc(N2CCN(c3ccc(O)cc3)CC2)cc1)Oc1ccccc1", "cytotoxicity": "50.7% (active)"}, {"smiles": "Cc1ccc2c(c1)c1c(n2CC(O)Cn2c(C)nc3ccccc32)/C(=N\\O)CCC1", "note": "(stereo not drawn)", "cytotoxicity": "113% (active)"}, {"smiles": "CC(C)C(NC(=O)OCc1ccccc1)C(=O)NCC(=O)OC(C)(C)C", "note": "(stereo not drawn)", "cytotoxicity": "5.4% (inactive)"}, {"smiles": "COc1cc(Cn2c(-c3nonc3N)nc3ccccc32)ccc1C", "cytotoxicity": "30.4% (inactive)"}, {"smiles": "O=C(c1cccc(OC(F)F)c1)N1CCN(c2ncccn2)CC1", "cytotoxicity": "-14.1% (inactive)"}, {"smiles": "CCN(CC)c1ccc(NC(=O)CN2CCN(CC(=O)Nc3ccc(F)cc3)CC2)cc1", "cytotoxicity": "4.2% (inactive)"}]}]}
